# Compounds with a hit are over-represented: about 7.5% of the library has one in this group of screens.
# FLuc counter: inhibits or activates purified firefly luciferase, miR-21 counter-screen. Potency, µM (doses to about 57.5 µM), inactives show at the top dose activity change, negative = inhibition, most hits filed as inhibitors. purified FLuc, Km substrates, luminescence inhibition. P08659. 360,000 tested, 6.9% active. AID 588342;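 further: plate controls were vehicle for no effect and reference inhibitor for full effect; nearly all actives have a fitted effect of over 55% in size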
# Target sequence (P08659 whole entry, looked up): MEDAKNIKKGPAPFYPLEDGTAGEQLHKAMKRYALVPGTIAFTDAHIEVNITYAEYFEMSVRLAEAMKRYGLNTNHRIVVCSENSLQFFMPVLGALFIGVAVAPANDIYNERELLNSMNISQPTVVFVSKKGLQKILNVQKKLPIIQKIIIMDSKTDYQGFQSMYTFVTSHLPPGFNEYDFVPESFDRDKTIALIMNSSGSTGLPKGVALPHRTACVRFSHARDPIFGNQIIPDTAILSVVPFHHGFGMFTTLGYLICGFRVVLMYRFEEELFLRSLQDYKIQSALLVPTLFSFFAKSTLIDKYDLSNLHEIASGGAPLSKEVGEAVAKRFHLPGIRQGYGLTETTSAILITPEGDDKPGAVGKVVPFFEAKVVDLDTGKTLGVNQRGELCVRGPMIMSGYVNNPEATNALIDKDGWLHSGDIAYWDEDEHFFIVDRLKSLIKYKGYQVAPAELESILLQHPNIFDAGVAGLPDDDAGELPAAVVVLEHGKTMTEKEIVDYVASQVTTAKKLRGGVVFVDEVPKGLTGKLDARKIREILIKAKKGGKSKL
#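 Purified P. pyralis luciferase, 10 nM final, with Km-level 10 uM D-luciferin and 10 uM ATP in 50 mM Tris acetate pH 7.5, 10 mM Mg acetate, 0.01% Tween-20, 0.05% BSA; 6-point qHTS titration about 60 µM downward; luminescence read.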
# Rab9 promoter act: Rab9 promoter activation; Huh7 Rab9 promoter-luciferase reporter, luminescence, 24 h; Potency, µM (titrated, usually from 9.22 µM), inactives show at the highest dose activation, negative = inhibition, actives largely listed as activators; 320,000 tested, 2.8% active; AID 485297; further: % of control where 0% means no effect; nearly all actives have a fitted effect of over 60% in size
#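 Huh7 cells stably carrying Rab9 promoter–luciferase reporter, plated 1500 cells/well, compound added after 2 h and incubated 24 h at 37 °C; luciferase luminescence then read after 10 min with detection reagent.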
# NPC1 prom act: activates the NPC1 promoter; Huh7 NPC1 promoter luciferase reporter, 24 h; Potency, µM (titrated, usually from 9.22 µM), for the others: at the highest dose activation, actives largely listed as activators; 320,000 tested, 2.4% active; further: % of control where 0% means no effect; nearly all actives have a fitted effect of over 60% in size
#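 Luminescence read-out of NPC1 promoter-driven luciferase in stably transfected Huh7 cells; compounds delivered in DMSO and left 24 h at 37C, 5% CO2, qHTS titration format.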
# ELG1 genotox: induces genotoxicity in HEK293T cells with luciferase-tagged ELG1. Potency, µM (top dose mostly 46 µM), without a hit: at the highest dose activity change, positive = activation, usual class: activators. HEK293T ELG1-luciferase reporter, luminescence, 16 h. 330,000 tested, 1.3% active; further: % of control where 0% means no effect; nearly all actives have a fitted effect of over 60% in size
#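 Cells (2,000/well) expressing the ELG1-luciferase fusion are dosed by pin tool and kept 16 hr at 37 °C, 5% CO2. Signal comes from ONE-Glo luciferase reagent after 30 min at room temperature.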
# SMN2 splice enh: increases expression of the SMN2 splice variant; HEK293 SMN2-luciferase splicing reporter, luminescence, 30-36 h; Potency, µM (titrated, usually from 46.1 µM), without a hit: at the highest dose activity change, positive = activation, hits mostly activators; 210,000 tested, 2.8% active; further: % of control where 0% means no effect; nearly all actives have a fitted effect of over 55% in size
#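 qHTS luciferase splicing reporter: luminescence rises when SMN2 exon 7 is included in transfected HEK293 cells. Compound exposure lasted 30-36 h at 37C, with 4.5 mM final sodium butyrate as control, followed by a ONE-Glo read.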
# * hit, by the source's call; ? = inconclusive; . = no result given; [ ] = remark or other dose. The call rests on the fitted dose curve; in most records, active means well fitted curve in the direction sought with a large enough effect; inconclusive means small, poorly fitted or top-dose-only effect, or another doubt; inactive means no such curve, though single readings can be large; an effect the other way counts as inactive or inconclusive. Potency means the concentration at half of the fitted maximal effect.
SMILES,FLuc counter,Rab9 promoter act,NPC1 prom act,ELG1 genotox,SMN2 splice enh
CC(=O)c1ccc(NC(=S)NC2CCCC(C)C2C)cc1 (configuration not stated),?,2%,-2%,1%,12%
Cc1cc(C(=O)CSc2nc3ccccc3n2CCC#N)c(C)n1Cc1cccs1,?,?,25%,8.2µM*,?
CCc1cccc(NC(=O)Cn2cc(C=O)c3ccccc32)c1,-4%,-2%,-5%,9%,-72%
CCc1ccc(CNC(=O)c2cnc(N3CCCCC3)c3ccccc23)cc1,-13%,.,.,.,.
O=C(COC(=O)c1ccco1)Nc1ccc([N+](=O)[O-])cc1Cl,-3%,0%,-2%,8%,.
COc1ccc(C(=O)Nc2ccc(C(=O)Nc3cccc(C)c3)cc2)cc1,3%,-11%,-8%,13µM*,.
COc1ccc(O)c(C(=O)CC(=O)c2ccc(F)cc2)c1,12µM*,0.71µM*,0.56µM*,?,2.2µM*
CN(C)/N=C/C=C1\CCC/C(=C\c2ccc(F)c(F)c2)C1=O,21µM*,17%,7%,11%,-100%
Cn1cccc1C(=O)OCc1ccc(C(C)(C)C)cc1,11µM*,?,-35%,?,.
Cc1cn(CCC(=O)Nc2ccc(N3CCOCC3)cc2)c2ccccc12,13µM*,?,?,?,.
Cc1ccc(NC(=O)CC(C)CC(=O)NCc2ccccc2)cc1Cl (configuration not stated),3%,-2%,5%,-5%,.
CSc1c(-c2ccccn2)c(N)nn1C(=O)C1CCC1,?,-8%,7%,-3%,.
CC(C)c1ccc(/C=C2\SC(=O)N(CC(=O)NC3C=CS(=O)(=O)C3)C2=O)cc1 (configuration not stated),1.2µM*,23%,26%,5%,.
CCN(CC)C(=O)Cn1c(=O)n(-c2ccc(Cl)c(Cl)c2)c(=O)c2c(C)c(C(=O)N(CC)CC)sc21,0%,.,.,.,.
COc1ccc2oc(C(=O)Nc3ccc(S(=O)(=O)N(C)C4CCN(C)CC4)cc3)c(C)c2c1,?,3%,-1%,25%,.
Cc1ccc2c(ccn3cc4c(c(=O)n(C)c(=O)n4C)c23)c1,2.7µM*,-16%,4%,?,-6%
COC(=O)C1C(=O)c2c([nH]c(C(=O)OC3CCCCC3)c2C)CC1C (configuration not stated),1.7µM*,2.8µM*,2.8µM*,?,13µM*
CCOc1ccc(CNC(=O)Cn2cc3c(n2)-c2c(oc(C(=O)N4CCOCC4)c2C)CC3)cc1,-11%,.,.,.,.
Cn1cc(/C=C/C(=O)N2CCCC(C(=O)c3ccc(C(C)(C)C)cc3)C2)cn1 (configuration not stated),17µM*,-1%,0%,-4%,.
CC(=O)Oc1cccc(NC(=O)c2cccc(C(=O)Nc3cccc(OC(C)=O)c3)c2)c1,?,7%,6%,2%,.
CC(C)c1ccc(NC(=O)C2CCCN(S(=O)(=O)c3cccc4nsnc34)C2)cc1 (configuration not stated),-2%,.,.,.,1%
O=C(O)Cn1c(SCc2ccccc2)nc2ccccc21,?,4%,-1%,7%,-3%
Cc1cc(N)n(-c2ccc(Cl)cc2)n1,2%,2%,-2%,3%,12%
Cc1ccc(NC(=O)Nc2ccc3c(c2)OCO3)c(Br)c1,?,?,?,18µM*,.
Cc1cc(=O)n(C)c(=O)n1CCCCCCOc1cccc([N+](=O)[O-])c1,3%,-13%,0%,-9%,5%[1.84 µM]
SMILES,FLuc counter,Rab9 promoter act,NPC1 prom act,ELG1 genotox,SMN2 splice enh
CSc1nc(-c2ccccc2)nn1C(=O)c1ccc(Cl)cc1,-17%,12%,8%,4%,?
C/C(=N\NC(=O)c1ccc(O)cc1)c1cccc(NC(=O)c2ccccc2C)c1,2.7µM*,?,0%,7%,.
Cc1cccc(N/N=C/c2ccncc2)c1,15µM*,?,?,?,.
COC(=O)c1cccc(NC(=O)c2cccnc2)c1,1%,4%,-1%,1%,4%
O=C(Cc1nc2ccccc2[nH]1)c1ccc([N+](=O)[O-])cc1,15µM*,?,3.2µM*,?,.
COC(=O)c1ccc2c(=O)n(CCCCCC(=O)NC(C)C)c(=O)[nH]c2c1,6%,19%,-2%,-3%,14%
O=C(NCc1ccccc1)c1c(Cl)nc(Cl)c(Cl)c1Cl,0%,-29%,-38%,-15%,.
Cc1ccc2nc(-c3ccc4c(c3)OCCO4)cn2c1,0.067µM*,-37%,-32%,?,.
Cc1nc2[nH]c(=S)n(C)c(=O)c2nc1C,4%,4%,1%,-1%,-6%
Clc1ccccc1Nc1nc(-c2cccnc2)cs1,1.7µM*,0.71µM*,3.2µM*,?,2.8µM*
CCNC(=O)/C=C/c1ccccc1[N+](=O)[O-],0%,-2%,-2%,-4%,9%
Oc1c(Cl)cc(Cl)cc1/C=N/NC(=S)NC1CC2C=CC1C2 (configuration not stated),?,-6%,-2%,-12%,.
N#Cc1cccc(NC(=O)Cn2nc(Cc3ccncc3)c3ccccc3c2=O)c1,-6%,.,.,.,7%
O=C1NC(O)=NC1(c1ccccc1)c1ccccc1,.,-2%[46.1 µM],4%[46.1 µM],.,-10%
C[C@@](N)(/C=C\c1ccccc1)C(=O)O,.,.,.,.,-5%[9.22 µM]
O=c1oc2ccccc2cc1-c1nc2ccccc2o1,3µM*,2.8µM*,3.5µM*,?,?
O=C(C#Cc1ccccc1)Nc1cccc(F)c1,4.3µM*,0%,-9%,-1%,.
Cc1ccccc1NS(=O)(=O)c1ccc2[nH]cc(C(=O)NCCc3ccccc3)c(=O)c2c1,?,-3%,1%,.,.
CC(=Nc1ccc(O)cc1)c1sc2ccccc2c1O,2.4µM*,1.1µM*,1.8µM*,4.6µM*,10µM*
CCOC(=O)NN=C1c2ccccc2-c2ccccc21,-12%,-3%,-1%,-6%,.
C(=N\N1CCN(c2ccccn2)CC1)/c1ccccn1,17µM*,?,22%,?,.
CCOc1ccc(S(=O)(=O)Nc2cccc(C(=O)N3CCN(C(C)=O)CC3)c2)cc1,15%,1%,0%,2%,.
O=C1OC(c2cccs2)=N/C1=C/c1ccc(-c2cccc(C(=O)O)c2)o1,24µM*,-3%,3%,?,6%
Cc1c(C)c2c(cc(C)c3c(-c4ccccc4)coc32)oc1=O,?,.,.,.,7%
CN(C)c1cccc(C(=O)NNC(=O)CN2C(=O)C3CC=CCC3C2=O)c1 (configuration not stated),.,.,.,10µM*,.
COC(=O)C1=C(O)/C(=C\c2cc(C)n(-c3ccc(F)cc3)c2C)N=C1C,?,15%,6%,0%,-20%
CCOC(=O)/C(=N/Nc1ccc(C)cc1)S(=O)(=O)c1ccc(Cl)cc1,17µM*,?,?,?,3%
O=C(N/N=C/c1ccc(N2CCOCC2)cc1)c1ccc(NS(=O)(=O)c2cccs2)cc1,7.6µM*,0%,1%,-1%,-3%

# Screening data (PubChem BioAssay)
